Over roughly 16,000 sequences, “rpm ratio (pull-down/input)” has its median near 0.5; the highest 2% begin near 5.5. Shown is part of a subset that was picked to be rich in the highest values.

This experiment concerns the target T1, MBP-FoxP3dN (Mus musculus, UniProt Q99JB6 188-423).
T1 sequence: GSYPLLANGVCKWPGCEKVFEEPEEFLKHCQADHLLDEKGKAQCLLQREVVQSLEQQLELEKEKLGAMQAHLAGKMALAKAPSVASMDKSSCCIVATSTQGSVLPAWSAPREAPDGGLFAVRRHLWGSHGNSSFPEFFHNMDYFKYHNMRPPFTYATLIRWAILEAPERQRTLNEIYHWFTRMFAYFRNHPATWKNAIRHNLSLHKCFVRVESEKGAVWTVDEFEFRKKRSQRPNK
Briefly: PD-seq (MBP pull-down with sequencing); 20 mM Tris-HCl pH 7.5, 100 mM NaCl, 1.5 mM MgCl2, 0.4 uM protein, 0.1 uM dsDNA library, 30 min, room temperature, amylose pull-down; high values mean tight binding. Particulars: protein: recombinant; tags: His6-MBP; chain copies: 2; dsDNA, one strand shown. The procedure, abridged: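 Mouse FoxP3 or FoxP1 fragment lacking the N-terminus, His6-MBP-tagged and expressed in E. coli, was incubated at 0.4 µM with 0.1 µM Klenow-filled degenerate double-stranded DNA library for 30 min at room temperature in Tris pH 7.5 buffer with NaCl and MgCl2. Complexes captured on amylose resin were washed three times and their DNA sequenced on Illumina. Binding is reads-per-million enrichment of pull-down over input, replicates pooled.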
For “GATGATTGTTCTCCCAGCTGATGAATTTTTTATTTCGAGTAAACAAATTTTCCTAATCTTTCTGTTCAAGCGCCATCTAC”, the binding signal was 0.301 RPM ratio (pull-down/input).

Consider “GATGATTGTTCTCCCAGCTGATGAATTAATTCTGTCGAGTAAACAAATTTTCCTAATCTTTCTGTTCAAGCGCCATCTAC”, for which the binding signal was 0.249 RPM ratio (pull-down/input).

On to “GATGATTGTTCTCCCAGCTGATGAATTCTAAACTTCGAGTAAACAAATTTTCCTAATCTTTCTGTTCAAGCGCCATCTAC”, for which the binding signal was 0.381 RPM ratio (pull-down/input).

Consider “GATGATTGTTCTCCCAGCTGATGAATTAGGCTGATCGAGTAAACAAATTTTCCTAATCTTTCTGTTCAAGCGCCATCTAC”, for which the binding signal is 0.537 RPM ratio (pull-down/input).

“GATGATTGTTCTCCCAGCTGATGAATTACCACCCTCGAGTAAACAAATTTTCCTAATCTTTCTGTTCAAGCGCCATCTAC”: the binding signal is 0.312 RPM ratio (pull-down/input).

For the sequence “GATGATTGTTCTCCCAGCTGATGAATTACAGCCGTCGAGTAAACAAATTTTCCTAATCTTTCTGTTCAAGCGCCATCTAC”, the binding signal is 0.412 RPM ratio (pull-down/input).

Take “GATGATTGTTCTCCCAGCTGATGAATTAAAGCTGTCGAGTAAACAAATTTTCCTAATCTTTCTGTTCAAGCGCCATCTAC”: the binding signal is 0.47 RPM ratio (pull-down/input).

Consider “GATGATTGTTCTCCCAGCTGATGAATTAGTTCTCTCGAGTAAACAAATTTTCCTAATCTTTCTGTTCAAGCGCCATCTAC”, for which the binding signal is 0.491 RPM ratio (pull-down/input).

As to “GATGATTGTTCTCCCAGCTGATGAATTCTATAGTTCGAGTAAACAAATTTTCCTAATCTTTCTGTTCAAGCGCCATCTAC”, the binding signal was 0.74 RPM ratio (pull-down/input).

Take “GATGATTGTTCTCCCAGCTGATGAATTGATCAAATCGAGTAAACAAATTTTCCTAATCTTTCTGTTCAAGCGCCATCTAC”: the binding signal was 0.304 RPM ratio (pull-down/input).

Turning to “GATGATTGTTCTCCCAGCTGATGAATTTATTATGTCGAGTAAACAAATTTTCCTAATCTTTCTGTTCAAGCGCCATCTAC”, the binding signal is 5.83 RPM ratio (pull-down/input).

Regarding “GATGATTGTTCTCCCAGCTGATGAATTCGTTGTGTCGAGTAAACAAATTTTCCTAATCTTTCTGTTCAAGCGCCATCTAC”, the binding signal is 5.69 RPM ratio (pull-down/input).

In the case of “GATGATTGTTCTCCCAGCTGATGAATTTATGCGGTCGAGTAAACAAATTTTCCTAATCTTTCTGTTCAAGCGCCATCTAC”, the binding signal is 1.09 RPM ratio (pull-down/input).

Regarding “GATGATTGTTCTCCCAGCTGATGAATTGTAGCTCTCGAGTAAACAAATTTTCCTAATCTTTCTGTTCAAGCGCCATCTAC”, the binding signal was 0.791 RPM ratio (pull-down/input).

“GATGATTGTTCTCCCAGCTGATGAATTTGCATGATCGAGTAAACAAATTTTCCTAATCTTTCTGTTCAAGCGCCATCTAC”: the binding signal is 1.63 RPM ratio (pull-down/input).

As for “GATGATTGTTCTCCCAGCTGATGAATTGCGTAATTCGAGTAAACAAATTTTCCTAATCTTTCTGTTCAAGCGCCATCTAC”, the binding signal was 1.58 RPM ratio (pull-down/input).

For “GATGATTGTTCTCCCAGCTGATGAATTTGGTGGCTCGAGTAAACAAATTTTCCTAATCTTTCTGTTCAAGCGCCATCTAC”, the binding signal is 1.09 RPM ratio (pull-down/input).

Take “GATGATTGTTCTCCCAGCTGATGAATTTCTGTATTCGAGTAAACAAATTTTCCTAATCTTTCTGTTCAAGCGCCATCTAC”: the binding signal is 1.38 RPM ratio (pull-down/input).

Regarding “GATGATTGTTCTCCCAGCTGATGAATTGCTTTACTCGAGTAAACAAATTTTCCTAATCTTTCTGTTCAAGCGCCATCTAC”, the binding signal is 1.22 RPM ratio (pull-down/input).

With “GATGATTGTTCTCCCAGCTGATGAATTGTGTATTTCGAGTAAACAAATTTTCCTAATCTTTCTGTTCAAGCGCCATCTAC”, the binding signal is 5.82 RPM ratio (pull-down/input).

For “GATGATTGTTCTCCCAGCTGATGAATTGTGCAATTCGAGTAAACAAATTTTCCTAATCTTTCTGTTCAAGCGCCATCTAC”, the binding signal is 6.39 RPM ratio (pull-down/input).

As to “GATGATTGTTCTCCCAGCTGATGAATTCTGCTGTTCGAGTAAACAAATTTTCCTAATCTTTCTGTTCAAGCGCCATCTAC”, the binding signal is 3.41 RPM ratio (pull-down/input).

For “GATGATTGTTCTCCCAGCTGATGAATTTGTGTATTCGAGTAAACAAATTTTCCTAATCTTTCTGTTCAAGCGCCATCTAC”, the binding signal is 6.95 RPM ratio (pull-down/input).

On to “GATGATTGTTCTCCCAGCTGATGAATTATGCTGTTCGAGTAAACAAATTTTCCTAATCTTTCTGTTCAAGCGCCATCTAC”, for which the binding signal is 3.42 RPM ratio (pull-down/input).

“GATGATTGTTCTCCCAGCTGATGAATTTTATTACTCGAGTAAACAAATTTTCCTAATCTTTCTGTTCAAGCGCCATCTAC”: the binding signal was 1.04 RPM ratio (pull-down/input).

For “GATGATTGTTCTCCCAGCTGATGAATTCCGCGCCTCGAGTAAACAAATTTTCCTAATCTTTCTGTTCAAGCGCCATCTAC”, the binding signal was 1.68 RPM ratio (pull-down/input).

As to “GATGATTGTTCTCCCAGCTGATGAATTGGCCCGGTCGAGTAAACAAATTTTCCTAATCTTTCTGTTCAAGCGCCATCTAC”, the binding signal is 0.201 RPM ratio (pull-down/input).

As for “GATGATTGTTCTCCCAGCTGATGAATTGAGCGCCTCGAGTAAACAAATTTTCCTAATCTTTCTGTTCAAGCGCCATCTAC”, the binding signal is 1.18 RPM ratio (pull-down/input).

For the sequence “GATGATTGTTCTCCCAGCTGATGAATTAAGTCGCTCGAGTAAACAAATTTTCCTAATCTTTCTGTTCAAGCGCCATCTAC”, the binding signal is 0.441 RPM ratio (pull-down/input).

For “GATGATTGTTCTCCCAGCTGATGAATTGCATTTCTCGAGTAAACAAATTTTCCTAATCTTTCTGTTCAAGCGCCATCTAC”, the binding signal is 2.75 RPM ratio (pull-down/input).

As to “GATGATTGTTCTCCCAGCTGATGAATTTCTGTTATCGAGTAAACAAATTTTCCTAATCTTTCTGTTCAAGCGCCATCTAC”, the binding signal was 1.07 RPM ratio (pull-down/input).

Regarding “GATGATTGTTCTCCCAGCTGATGAATTTTTTTGTTCGAGTAAACAAATTTTCCTAATCTTTCTGTTCAAGCGCCATCTAC”, the binding signal was 0.472 RPM ratio (pull-down/input).

For the origin of these results see PMC12820563, “FoxP3 forms a head-to-head dimer in vivo and stabilizes its multimerization on adjacent microsatellites”.
